These results are taken from PubChem BioAssay (NCI).

Molecules are shown by their SMILES. About 79,000 compounds went through this panel and 15% of them were active in at least one assay; those are over-represented in the sample as a whole. A number with no mark means an inactive call. The source made the active and inactive calls. Cut-off read from the data, not from the text of the source: active = growth inhibition above about 70%; inactive = the rest.

The test can be described thus: NCI Yeast Anticancer Drug Screen. Data for the bub3 strain (AID 167). The following applies: S. cerevisiae bub3 mutant strain, at 50.0 µM, hits give high values. The method in brief:
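Mutant yeast screening strain plus compound; vehicle-treated cultures serve as the 0% inhibition reference.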
As for `CCc1ccc(/C(C)=N/NC(N)=S)cc1`, the growth inhibition is 34.8%.

As for `CC(C)/C=C1\CCOC1=O`, the growth inhibition is -0.55%.

As to `COc1c(C(=O)/C(=N/Nc2ccccc2)C(C)=O)c(O)c(OC)c2occc12`, the growth inhibition was 47.8%.

Regarding `COc1ccc(CC/C(=N/O)c2ccccc2)cc1`, the growth inhibition is 98% (active).

As to `CCOC(=O)C1(C#N)C(c2ccccc2)C1(C#N)C#N` (stereo not given), the growth inhibition is 97.4% (active).

For the molecule `COc1ccc(OC)c(/C=C/NC=O)c1`, the growth inhibition is -4.35%.

In the case of `CC(=O)Oc1ccc(-c2ccc(Br)cc2)cc1`, the growth inhibition was 97.6% (active).

Turning to `COC(=O)/C(C#N)=C/c1cc(OC)c(O)cc1Br`, the growth inhibition was 46.5%.

As to `CCC(C1SC(=S)NC1=O)C1SC(=S)NC1=O` (stereo not given), the growth inhibition was 99.5% (active).

For the molecule `CCC(C)c1ccc(O)c(C(C)c2ccccc2)c1` (stereo not given), the growth inhibition is 91% (active).

Turning to `C/C(=N\NC(=S)N1CCN(c2ccccc2)CC1)c1nccs1`, the growth inhibition was 88.3% (active).

As to `COc1ccc2c(C(=O)c3ccccc3)c3[n+](cc2c1OC)CCc1cc2c(cc1-3)OCO2`, the growth inhibition was 50.3%.

Turning to `Cc1cccc(C[N+](C)(C)CCCO)c1C`, the growth inhibition is -1.9%.

Regarding `c1ccc(N=C2SC3=NCCN3C2=Nc2ccccc2)cc1`, the growth inhibition was 70.2% (active).

As for `Cc1ccc(SCc2ccccc2Cl)nn1`, the growth inhibition was 15.4%.

Regarding `CCCc1cc(=O)oc2c3c(c4c(c12)OC(C)(C)CC4)O[C@H](C)[C@H](C)C3=O`, the growth inhibition is 91.1% (active).

Turning to `CC1(C)COC(c2cccc(C(O)c3ccc(Cl)cc3)c2)=N1` (stereo not given), the growth inhibition is 52.5%.

With `CCOC(=O)c1cc(NC(=O)c2cc(NC(=O)c3cc(NC(=O)c4c(-c5ccccc5)noc4C)cn3C)cn2C)cn1C`, the growth inhibition is 36.1%.

Regarding `O=C(N/N=C/c1ccccc1O)c1ccccc1-n1cccc1`, the growth inhibition is 62.7%.

For the molecule `O=C1CN(CCN2CCOCC2)CC(=O)N2Cc3ccccc3CN12`, the growth inhibition was 68.5%.

For `CCC[CH2][Sn]([CH2]CCC)([NH]c1ncnc2[nH]cnc12)[NH]c1ncnc2[nH]cnc12`, the growth inhibition was 87.6% (active).

Regarding `Oc1ccc(Br)cc1C=Nc1c(NC2CCCCC2)oc2ccc(Br)cc12`, the growth inhibition was 53.4%.

Regarding `Cc1cc2c(C(C)C)c(O)c(O)c3coc(/c1=c1/c(C)cc4c(C(C)C)c(=O)c(=O)c5coc1c45)c32`, the growth inhibition is 98.5% (active).

For the molecule `O=C1c2ccccc2C(=O)N1/N=C\c1ccccc1[N+](=O)[O-]`, the growth inhibition was 3.75%.

For `O[C@H](CNCCS)[C@@H](O)CNCCS`, the growth inhibition is 40%.

On to `C[C@]12CC[C@H](O)CC1=CC[C@@H]1C2CC[C@]2(C)C(=O)N(N)C(=O)CC12` (stereo not given in full), for which the growth inhibition is 86.7% (active).

Take `O=C(C(/C=N/C(=S)NCc1ccccc1)=C(/O)c1ccccc1)c1ccccc1`: the growth inhibition was 98.3% (active).

For the molecule `C=CC1(c2ccc(-c3ccccc3)cc2)OCCO1`, the growth inhibition is 64.1%.

Take `C=C1CC(COc2ccc3c(C)cc(=O)oc3c2)(c2ccccc2)OC1=O` (stereo not given): the growth inhibition was 30.2%.

As for `CN(C)CCCNc1c2ccccc2nc2ccc([N+](=O)[O-])cc12`, the growth inhibition is 39.5%.

In the case of `CN1CCC(OC(=O)c2ccc3ncccc3c2)CC1`, the growth inhibition was 33.9%.

For `COc1ccc(/C=C2/C(=O)N(C(=O)c3ccccc3O)N=C2C)cc1OC`, the growth inhibition is 76.5% (active).

As to `CC1([N+](=O)[O-])C(=O)C2(N3CCOCC3)CCCC2C1c1ccccc1` (stereo not given), the growth inhibition is -5.2%.

Turning to `COc1ccc(C2=C(Cl)C(=O)N(c3ccc(C)cc3)C(=O)C2(Cl)Cl)cc1`, the growth inhibition was 76.3% (active).

As for `COc1ccnc(-c2cc(OC)cc(/C(N)=N/O)n2)c1`, the growth inhibition was 88.7% (active).

As for `Nc1ccccc1CCc1ccccc1`, the growth inhibition was 90.8% (active).

Turning to `COC(=O)c1ccc(OCCC(=O)CCl)cc1`, the growth inhibition was 99.6% (active).

As to `CCCCCCCCCCCCS(=O)(=O)CC(Br)C(=O)c1ccco1` (stereo not given), the growth inhibition is 95.1% (active).

Turning to `FC(F)(F)C(F)(F)C1(F)C(F)(F)C(F)(F)C(F)(F)C(F)(F)C1(F)F`, the growth inhibition is 99.5% (active).

Regarding `O=C(O)C(O)C(O)C(O)C(O)CO.[Ag]` (stereo not given), the growth inhibition is 99.3% (active).
